Read-out in experiment [1]: Urokinase-type plasminogen activator receptor (uPAR), PLAUR (gene 5329)
Put plainly: BSK_4H_uPAR: BioMAP Diversity Plus: 4H Assay for Urokinase-type plasminogen activator receptor (uPAR) Biomarker Activity (AID 2283030). To be noted: primary human endothelial cells (HUVEC); actives raise or lower the signal. The method, boiled down: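 Primary human umbilical vein endothelial cells were exposed to chemical for 24 h before cell-surface uPAR was quantified by ELISA. Activity was fitted bidirectionally against the DMSO negative control baseline.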

Read-out in experiment [2]: Interferon-gamma inducible Protein 10 (IP10), CXCL10 (gene 3627)
Put plainly: BSK_BE3C_IP10: BioMAP Diversity Plus: BE3C Assay for Interferon-gamma inducible Protein 10 (IP10) Biomarker Activity (AID 2283034). To be noted: primary human bronchial epithelial cells; actives raise or lower the signal. The method, boiled down: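 ELISA readout of IP-10 in BE3C system: primary human bronchial epithelial cells, 24 h post-dosing; bidirectional curve fit vs DMSO baseline.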

Read-out in experiment [3]: Transforming growth factor beta 1 (TGFb1), TGFB1 (gene 7040)
Put plainly: BSK_BE3C_TGFb1: BioMAP Diversity Plus: BE3C Assay for Transforming growth factor beta 1 (TGFb1) Biomarker Activity (AID 2283036;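 also: TGF-b1 protein level measured by ELISA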). As to conditions: primary human bronchial epithelial cells; actives raise or lower the signal. In a few lines: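 Read-out: ELISA for TGF-b1 in primary human bronchial epithelial cultures, 24 h post-dose. Bidirectional curve fitting vs DMSO control; gain or loss of signal both scored.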

Read-out in experiment [4]: Plasminogen activator inhibitor-1 (PAI1), SERPINE1 (gene 5054)
Put plainly: BSK_BE3C_PAI1: BioMAP Diversity Plus: BE3C Assay for Plasminogen activator inhibitor-1 (PAI1) Biomarker Activity (AID 2283037). To be noted: primary human bronchial epithelial cells; actives raise or lower the signal. The method, boiled down:
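ELISA read-out of PAI-1 from human bronchial epithelial primary cells, 24 h post-dosing; bidirectional curve fit vs DMSO baseline, gain or loss of signal scored.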

Read-out in experiment [5]: urokinase plasminogen activator (uPA), PLAU (gene 5328)
Put plainly: BSK_BE3C_uPA: BioMAP Diversity Plus: BE3C Assay for urokinase plasminogen activator (uPA) Biomarker Activity (AID 2283038).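 As to outcome: uPA protein level quantified by ELISA in cell cultures; uPA read one day after compound addition.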 To be noted: primary human bronchial epithelial cells; actives raise or lower the signal. In a few lines: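 Human primary bronchial epithelial cells were exposed to chemical for 24 h, then uPA levels were measured by ELISA. Responses were fitted bidirectionally against DMSO as negative control and baseline. Parallel SRB staining of total protein gauged overt cytotoxicity.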

Read-out in experiment [6]: Urokinase-type plasminogen activator receptor (uPAR), PLAUR (gene 5329)
The experiment can be described thus: BSK_BE3C_uPAR: BioMAP Diversity Plus: BE3C Assay for Urokinase-type plasminogen activator receptor (uPAR) Biomarker Activity (AID 2283039).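 As to outcome: cells exposed to compound for one day before measurement.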 As to conditions: primary human bronchial epithelial cells; actives raise or lower the signal. In a few lines:
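ELISA readout of uPAR on human lung primary bronchial epithelial cells, 24 h post-dosing. Bidirectional curve fit relative to DMSO vehicle baseline; gain or loss of signal both scored.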

Read-out in experiment [7]: Interleukin-6 (IL6), IL6 (gene 3569)
The experiment can be described thus: BSK_CASM3C_IL6: BioMAP Diversity Plus: CASM3C Assay for Interleukin-6 (IL6) Biomarker Activity for (AID 2283040). To be noted: primary human coronary artery smooth muscle cells; actives raise or lower the signal.

Read-out in experiment [8]: Tissue plasminogen activator (tPA), PLAT (gene 5327)
The experiment can be described thus: BSK_BE3C_tPA: BioMAP Diversity Plus: BE3C Assay for Tissue plasminogen activator (tPA) Biomarker Activity (AID 2283041).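 As to outcome: tPA level quantified by ELISA one day after compound addition.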 To be noted: primary human bronchial epithelial cells; actives raise or lower the signal. The method, boiled down: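 ELISA read-out of tPA on human primary bronchial epithelial cells, 24 h post-dosing; bidirectional fit vs DMSO negative control/baseline.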

Read-out in experiment [9]: Interleukin-8 (IL8), CXCL8 (gene 3576)
Put plainly: BSK_CASM3C_IL8: BioMAP Diversity Plus: CASM3C Assay for Interleukin-8 (IL8) Biomarker Activity (AID 2283042).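 Also: IL-8 protein level quantified by ELISA.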 As to conditions: primary human coronary artery smooth muscle cells; actives raise or lower the signal.

Read-out in experiment [10]: Human Leukocyte Antigen - DR isotype (HLADR), HLA-DRA (gene 3122)
Put plainly: BSK_CASM3C_HLADR: BioMAP Diversity Plus: CASM3C Assay for Human Leukocyte Antigen - DR isotype (HLADR) Biomarker Activity (AID 2283043).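 Also: cell-surface HLA-DR protein level quantified by ELISA.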 As to conditions: primary human coronary artery smooth muscle cells; actives raise or lower the signal.

Read-out in experiment [11]: Macrophage colony-stimulating factor (MCSF), CSF1 (gene 1435)
The experiment can be described thus: BSK_CASM3C_MCSF: BioMAP Diversity Plus: CASM3C Assay for Macrophage colony-stimulating factor (MCSF) Biomarker Activity (AID 2283044).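 Also: M-CSF protein amount quantified by ELISA after 24 h exposure.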 To be noted: primary human coronary artery smooth muscle cells; actives raise or lower the signal.

Read-out in experiment [12]: Low-density lipoprotein receptor (LDLR), LDLR (gene 3949)
The experiment can be described thus: BSK_CASM3C_LDLR: BioMAP Diversity Plus: CASM3C Assay for Low-density lipoprotein receptor (LDLR) Biomarker Activity (AID 2283045).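 Also: LDLR protein level on the cell surface quantified by ELISA.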 As to conditions: primary human coronary artery smooth muscle cells; actives raise or lower the signal.

Read-out in experiment [13]: Monocyte Chemoattractant Protein-1 (MCP1), CCL2 (gene 6347)
The experiment can be described thus: BSK_CASM3C_MCP1: BioMAP Diversity Plus: CASM3C Assay for Monocyte Chemoattractant Protein-1 (MCP1) Biomarker Activity (AID 2283046).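 Also: MCP-1 level quantified by ELISA 24 h after dosing.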 To be noted: primary human coronary artery smooth muscle cells; actives raise or lower the signal.

Experiment [14] is described as follows: BSK_CASM3C_Proliferation: Cell Proliferation Assessment in the BioMAP Diversity Plus: CASM3C Assay (AID 2283047).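 Also: sulforhodamine B total protein stain as relative cell number at 560 nm; sub-confluent cells exposed 48 h before staining; fitted both ways against DMSO so gain or loss of cell number.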 As to conditions: primary human coronary artery smooth muscle cells.
Read-out in experiment [15]: Monokine induced gamma interferon (MIG), CXCL9 (gene 4283)
Put plainly: BSK_CASM3C_MIG: BioMAP Diversity Plus: CASM3C Assay for Monokine induced gamma interferon (MIG) Biomarker Activity (AID 2283048). As to conditions: primary human coronary artery smooth muscle cells; actives raise or lower the signal.

Read-out in experiment [16]: serum amyloid A (SAA), SAA1 (gene 6288)
The experiment can be described thus: BSK_CASM3C_SAA: BioMAP Diversity Plus: CASM3C Assay for serum amyloid A (SAA) Biomarker Activity (AID 2283049).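 Also: SAA protein level quantified by ELISA.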 As to conditions: primary human coronary artery smooth muscle cells; actives raise or lower the signal.

Read-out in experiment [17]: Human Leukocyte Antigen - DR isotype (HLADR), HLA-DRA (gene 3122)
Put plainly: BSK_BE3C_HLADR: BioMAP Diversity Plus: BE3C Assay for Human Leukocyte Antigen - DR isotype (HLADR) Biomarker Activity (AID 2283032). To be noted: primary human bronchial epithelial cells; actives raise or lower the signal. In a few lines: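 Primary human bronchial epithelial cells (BE3C); 24 h chemical exposure; HLA-DR by ELISA; bidirectional curve fit vs DMSO baseline.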

Read-out in experiment [18]: Vascular cell adhesion molecule 1 (VCAM1), VCAM1 (gene 7412)
Put plainly: BSK_4H_VCAM1: BioMAP Diversity Plus: 4H Assay for Vascular cell adhesion molecule 1 (VCAM1) Biomarker Activity (AID 2283033).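 As to outcome: cell-surface VCAM-1 protein measured by ELISA.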 To be noted: primary human endothelial cells (HUVEC); actives raise or lower the signal. The method, boiled down: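 HUVEC, 24 h post-dose; VCAM-1 by ELISA. Bidirectional curve fit vs DMSO baseline. Parallel SRB total-protein stain (0.1% SRB after 10% TCA fixation, 560 nm) for cytotoxicity.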

Read-out in experiment [19]: Vascular endothelial growth factor receptor 2 (Homo sapiens) (UniProt P35968)
Put plainly: BSK_4H_VEGFRII: BioMAP Diversity Plus: 4H Assay for Vascular endothelial growth factor receptor 2 (VEGFR2) Biomarker Activity (AID 2283031).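 As to AC50: cell-surface VEGFR2 protein level quantified by ELISA.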 As to conditions: primary human endothelial cells (HUVEC); actives raise or lower the signal. In a few lines: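 Primary human umbilical vein endothelial cells in the BioMAP 4H system were dosed with test chemical, and 24 h later VEGFRII was measured by ELISA. Activity was fitted bidirectionally against DMSO as negative control and baseline.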

Molecules are shown by their SMILES. Several values for one entry are separate records, joined by “and”; a condition that tells them apart may be missing. Equal entries are not always repeated. More than one record can exist for a structure, and the calls need not agree. Activity calls are given as the source filed them. The calls were made as follows: active = hit-call score of the fitted dose curve at least 0.9, where 1 is the maximum; inactive = score below 0.9.

On to `CO/C=C(/C(=O)OC)c1ccccc1Oc1cc(Oc2ccccc2C#N)ncn1`, for which the AC50 in experiment [1] is 30.4 µM (active) and 30.6 µM (active) and 30.8 µM (active); in experiment [2] it was 21.1 µM (active) and 26.1 µM (active); in experiment [4], 21.1 µM (active); in [7] it was 15.8 µM (active) and 21.1 µM (active); in [8] it was 28.2 µM (active); in experiment [13], 30.7 µM (active) and 37.9 µM (active) and 37.6 µM (active). Further, the AC50 in experiment [14] was 13.5 µM (active) and 27.1 µM (active) and 13.9 µM (active). Besides, the result in [1], in experiment [3], in experiment [4], in experiment [5], in [6] and in [7] was inactive. Besides, the result in experiment [8], in [9], in experiment [10], in experiment [11], in [12] and in [13] was inactive. The outcome in experiment [14], in [15] and in [16] was inactive.

In the case of `COC(=O)c1ccccc1C(=O)OC`, the outcome in experiment [1], in [17], in experiment [18], in experiment [2], in [3] and in [4] was inactive. The result in [5], in experiment [6], in experiment [7], in experiment [8], in experiment [9] and in [10] was inactive. The outcome in experiment [11], in experiment [12], in [13], in experiment [14], in experiment [15] and in experiment [16] was inactive.

For the compound `C=CC1(C)OC(=O)N(c2cc(Cl)cc(Cl)c2)C1=O` (centres undefined), the outcome in experiment [1], in experiment [19], in [18], in [2], in experiment [3] and in experiment [4] was inactive. Also, the outcome in experiment [5], in [6], in [7], in experiment [8], in experiment [9] and in experiment [10] was inactive. Further, the result in [11], in experiment [12], in experiment [13], in experiment [14], in [15] and in [16] was inactive.

`CCON=C(CC)C1=C(O)CC(c2c(C)cc(C)cc2C)CC1=O` (centres undefined): the outcome in [1], in [19], in [17], in [18], in [2] and in experiment [3] was inactive. Further, the outcome in experiment [4], in experiment [5], in [6], in experiment [7], in experiment [8] and in experiment [9] was inactive. For the same compound, the outcome in experiment [10], in [11], in experiment [12], in [13], in [14] and in experiment [15] was inactive. Further, the result in experiment [16] was inactive.

With `CNC(=S)S`, the result in [1], in experiment [19], in [17], in [2], in experiment [3] and in [4] was inactive. Further, the outcome in experiment [5], in experiment [7], in [8], in experiment [9], in experiment [10] and in experiment [11] was inactive. For the same compound, the result in experiment [12], in experiment [13], in [14], in [15] and in [16] was inactive. Moreover, the AC50 is 22.4 µM (active) in [18] and 11.7 µM (active) in [6].

Take `C#CCOS(=O)OC1CCCCC1Oc1ccc(C(C)(C)C)cc1` (centres undefined): the AC50 is 20 µM (active) in experiment [1]; 20 µM (active) in experiment [19]; 26.8 µM (active) in experiment [18]; 16.3 µM (active) in experiment [2]; 18.4 µM (active) in experiment [4]; 27 µM (active) in experiment [5]. The AC50 is 20 µM (active) in [6]; 13.2 µM (active) in experiment [8]; 9.71 µM (active) in experiment [10]; 27 µM (active) in experiment [11]; 29.8 µM (active) in [13]; 16.5 µM (active) in experiment [14]. For the same compound, the AC50 in experiment [16] was 5.32 µM (active). Moreover, the result in experiment [3], in experiment [7], in [9], in experiment [12] and in experiment [15] was inactive.

As a reminder, the AC50 is the midpoint of the concentration-response curve, whichever way the signal moves.
